Hits are enriched below; roughly 2.3% of the tested compounds scored in any of these assays.
Nrf2 activator = Nrf2 pathway activation; AREc32 ARE-luciferase reporter (MCF7-derived line), luminescence, 24 h; Potency, µM (titrated, usually from 46.1 µM), most hits filed as activators; actives 0.31% (n = 410,000); AID 624171; further: nearly all actives have a fitted effect of over 65% in size
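For detection, Steady-Glo was added and plates sat 30 min at RT; before that, AREc32_Fluc cells grown overnight in OPTI-MEM/5% FBS had been treated with 23 nL compound for 24 hr at 37 deg C.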
Giardia kill = Giardia lamblia killing | actives 0.15% (n = 340,000) | Giardia lamblia trophozoite viability | activity change, % at 7.66 µM, hits read low; in the data active means activity change below about -80%; inconclusive means between about -30% and that limit;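 further: parasites exposed to compound for two days anaerobically before the ATP read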
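Giardia trophozoites, 100 cells per well, were exposed to compounds for 48 hrs at 37 deg C under anaerobic conditions; viability was then read as ATP content by bioluminescence after 15-30 min at room temperature.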
A549 tox = A549 cytotoxicity, counter-screen for Nrf2 inhibitors | Potency, µM (top dose mostly 46 µM), usual class: inhibitors | A549 ARE-Fluc cells, CellTiter-Fluor viability, 18-24 h | actives 0.16% (n = 390,000)
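Cytotoxicity counterscreen: CellTiter-Fluor fluorescence was measured in A549 ARE_Fluc cells after 18-24 h of compound exposure in a concentration series. The subsequent BugLite luminescent read reports ARE-luciferase activity.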
Nrf2 inh = Nrf2 pathway inhibition; actives 2.1% (n = 360,000); Potency, µM (doses to about 46 µM), most hits filed as inhibitors; AID 504444; A549 ARE-Fluc reporter, luciferase luminescence, 18-24 h; further: nearly all actives have a fitted effect of over 60% in size
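Reporter: ARE-Fluc in A549. Exposure: 18-24 h, 37 °C, 5% CO2, 5% FBS OPTI-MEM. Readouts: fluorescent cytotoxicity (CellTiter-Fluor), then luminescent Nrf2 signal after BugLite.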
IDH1 R132H inh = inhibitors of human mutant IDH1 R132H | O75874 | IDH1-R132H enzyme, NADPH consumption, diaphorase/resazurin fluorescence | Potency, µM (highest dose often 76.6 µM), hits mostly inhibitors | actives 0.093% (n = 390,000); further: nearly all actives have a fitted effect of over 65% in size
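IDH1-R132H (0.5 ug/mL dispensed) in pH 7.5 Tris buffer was preincubated 30 min with compound, then given a substrate mix of 0.016 mM NADPH and 2 mM alpha-KG for 80 min at room temperature; remaining NADPH was read by diaphorase/resazurin fluorescence.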
Apoferritin bind = binds horse apoferritin like a general anesthetic; P02791; apoferritin/1-aminoanthracene competitive binding, fluorescence; Potency, µM (titrated, usually from 77.5 µM), actives largely listed as inhibitors; actives 0.074% (n = 350,000); further: nearly all actives have a fitted effect of over 20% in size
Target sequence (P02791 2-175 limits assumed): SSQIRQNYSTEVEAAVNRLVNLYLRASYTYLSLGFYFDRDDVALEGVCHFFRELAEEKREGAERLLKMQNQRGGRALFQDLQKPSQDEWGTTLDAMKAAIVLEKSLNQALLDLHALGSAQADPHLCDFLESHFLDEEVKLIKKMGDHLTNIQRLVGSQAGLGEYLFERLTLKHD
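In PBS, apoferritin at 10 uM is loaded with 1-AMA from a 50% saturated solution. After 10 min of compound exposure at ambient temperature, reduced 535 nm fluorescence indicates probe displacement.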
Numbers stand for hits; i = inactive; ? = inconclusive; nt = not tested or not shown; [ ] = another dose, or the depositor's remark. Unless noted, the call rests on the fitted dose curve; in most records, active means well fitted curve in the direction sought with a large enough effect; inconclusive means small, poorly fitted or top-dose-only effect, or another doubt; inactive means no such curve, though single readings can be large; an effect the other way counts as inactive or inconclusive.

SMILES	Nrf2 activator	Giardia kill	A549 tox	Nrf2 inh	IDH1 R132H inh	Apoferritin bind
CCN(CC(=O)Nc1c(F)cccc1F)C(=O)c1ccc(OC)c(S(=O)(=O)NC2CCCC2)c1	i	nt	nt	nt	i	nt
CCOC(=O)C1CCN(C(=O)C2CCN(C3=NS(=O)(=O)C(c4ccc(C)cc4)=C3CC)CC2)CC1	i	nt	i	i	i	?
CCCCCCn1c(=O)[nH]c2c(c1=O)CCC2	i	i	i	?	i	i
CN(CC(=O)Nc1ccc(F)cc1)C(=O)c1cccc(S(=O)(=O)N2CCN(c3ccc(F)cc3)CC2)c1	i	i	i	21µM	i	nt
Cc1ccccc1OCCCCn1cnc2ccccc21	i	i	i	6.5µM	i	?
Cc1ccc(-c2nn(CC(=O)NC3CCCCC3)c3c2cnc2ccc(F)cc23)cc1C	i	nt	i	i	i	i
Cc1cc2c(s1)c1cnn(Cc3c(F)c(F)c(C(F)(F)F)c(F)c3F)c(=O)c1n2C	nt	nt	i	i	nt	nt
CCOC1(c2ccccc2)CC1C(=O)N/N=C/c1cccc([N+](=O)[O-])c1 (stereo unspecified)	i	i	i	18µM	i	i
CN(C)S(=O)(=O)c1ccc(C(=O)Nc2nc(-c3cc4ccccc4o3)cs2)cc1	i	i	i	6.5µM	i	i
CN(C(=O)CSc1nc2ccc(NC(=O)c3cccc(F)c3)cc2s1)c1ccccc1	i	nt	i	21µM	i	i
Cc1sc2nc(C3CC3)nc(SCC(=O)N3CCCc4ccccc43)c2c1C	nt	nt	nt	nt	nt	i
CCOc1ccc(-c2n[nH]c3c2C(c2cccs2)N(c2ccc(Br)cc2)C3=O)cc1 (stereo unspecified)	i	nt	i	23µM	i	i
CCOc1ccccc1NC(=O)C1CCN(S(=O)(=O)Cc2ccccc2)CC1	i	nt	i	23µM	i	i
Cc1ccc2occ(CC(=O)Nc3ccc(S(=O)(=O)N4CCCC(C)C4)cc3)c2c1 (stereo unspecified)	i	nt	i	21µM	i	i
COc1cccc(S(=O)(=O)N(C)C[C@H]2Oc3ncc(Br)cc3C(=O)N([C@@H](C)CO)C[C@@H]2C)c1	i	nt	nt	nt	i	nt
CCOC(=O)CN(Cc1ccccc1)C(C(=O)NC1CCCCC1)c1ccccc1 (stereo unspecified)	i	nt	12µM	4.6µM	i	i
CC(C)(C)c1ccc(OCC(O)CSc2ncn[nH]2)cc1 (stereo unspecified)	i	i	i	15µM	i	?
Cc1ccc(NC(=O)CSc2ccccc2NC(=O)c2ccccc2)cc1Cl	i	i	i	?	i	i
O=C1c2ccccc2CC1Sc1nnc(-c2ccccn2)o1 (stereo unspecified)	13µM	i	i	?	i	i
O=C(CSc1nc2nn(-c3ccccc3)c(=O)c-2c2n1CCCCC2)Nc1cccc(F)c1	i	i	i	9.2µM	i	nt
Cc1ccc(N(C)S(=O)(=O)c2ccc3c(c2)CCC(=O)N3)cc1C	nt	nt	i	?	nt	nt
CCOc1ccc(NS(=O)(=O)c2ccc(NC(=S)NC(=O)CC(C)C)cc2)cc1	i	i	?	nt	i	?
COc1ccc(-c2oc3ccc(N4CCOCC4)cc3c2C#CCO)cc1	i	i	i	18µM	i	nt
CC12CCC(=O)C=C1C(O)CC1C2CCC2(C)C1CCC2(O)C(=O)CO (stereo unspecified)	i	i	i	i	i	nt
CCC(C)(CCN1CCOCC1)N(Cc1cc2ccccc2n(C)c1=O)C(=O)C1CCCCC1 (stereo unspecified)	nt	nt	i	i	nt	nt
SMILES	Nrf2 activator	Giardia kill	A549 tox	Nrf2 inh	IDH1 R132H inh	Apoferritin bind
Cc1cc(C)cc(NC(=O)CSc2ccc(-c3cccs3)nn2)c1	i	i	i	10µM	i	i
CCCN(CCC)Cc1c(C(=O)N/N=C/c2ccc(Br)cc2)nnn1-c1nonc1N	i	i	?	16µM	i	i
COc1cc(OC)c(NC(=O)c2ccc3c(Cl)c4c(nc3c2)CCCC4)cc1Cl	i	nt	i	i	i	i
CCN(CC)C(=O)C1=C(C)N(Cc2ccccc2)C(=O)C(CC(=O)NCc2cccc3ccccc23)C1 (stereo unspecified)	i	nt	nt	nt	i	nt
CCN(C(=O)Cn1ncc2c1-c1cc(C)ccc1OC2)c1cc(Cl)ccc1OC	i	nt	i	?	?	i
Cc1ccc(CNc2ncnc3nc[nH]c23)cc1	nt	i	i	i	nt	nt
CC1CCC(NC(=O)c2ccc3c(c2)N(Cc2cccc(Cl)c2)C(=O)c2ccccc2S3=O)CC1 (stereo unspecified)	i	nt	i	nt	i	i
O=C(Nc1ccc(NC(=O)c2cccs2)cc1)c1ccc(Br)cc1	i	nt	i	i	i	i
Cc1cc(C)c(S(=O)(=O)c2ccccc2)c(OC(=O)c2c(Cl)cc(Cl)cc2Cl)n1	i	i	?	16µM	i	i
CN(C)S(=O)(=O)c1cc(NC(=O)c2ccc(-n3ccnc3)c([N+](=O)[O-])c2)ccc1Cl	i	i	i	18µM	i	i
Clc1ccc(-c2noc(CSc3nnc(Cc4cccs4)n3-c3ccccc3)n2)cc1	i	i	i	16µM	i	i

Assay outcomes deposited in PubChem BioAssay by National Center for Advancing Translational Sciences (NCATS).
